Source: PubChem BioAssay (NCATS)
Inconclusive results are not listed. A call without a number means that no potency is given here. Activity calls are given as the source filed them. Calls follow the shape of the full dose curve.

Test system: not listed separately
Experiment: Natriuretic polypeptide receptor (hNpr1) antagonism - Pilot counterscreen GloSensor control cell line (AID 1347045); also: potency is read from the fitted curve at half-maximal effect
Conditions: HEK293 cGMP GloSensor cells, SNP-stimulated luminescence, 20 min; series mostly up to 38.3 µM
Summary of the method: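 The SNP-driven cGMP luminescence signal (50 uM, 20 min, room temperature) was measured in GloSensor HEK293 control cells. Compounds were tested as a LOPAC titration series and preincubated for 30-50 min.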

| Structure (SMILES) | Potency |
| --- | --- |
| Cc1ccc(C(=O)O[C@H](C(=O)O)[C@@H](OC(=O)c2ccc(C)cc2)C(=O)O)cc1 (tested in a mixture with another compound) | inactive |
| CCNC(=O)[C@H]1O[C@@H](n2cnc3c(N)nc(NCCc4ccc(CCC(=O)O)cc4)nc32)[C@H](O)[C@@H]1O | inactive |
| CCCCC#Cc1nc(NC)c2ncn([C@@H]3O[C@H](CO)[C@@H](O)[C@H]3O)c2n1 | inactive |
| O=C1/C(=C/c2ccsc2)CC/C1=C\c1cccs1 | 1.47 µM (active) |

Molecular target: Atrial natriuretic peptide receptor 1 (Homo sapiens) (UniProt P16066)
Sequence (P16066 whole entry, looked up): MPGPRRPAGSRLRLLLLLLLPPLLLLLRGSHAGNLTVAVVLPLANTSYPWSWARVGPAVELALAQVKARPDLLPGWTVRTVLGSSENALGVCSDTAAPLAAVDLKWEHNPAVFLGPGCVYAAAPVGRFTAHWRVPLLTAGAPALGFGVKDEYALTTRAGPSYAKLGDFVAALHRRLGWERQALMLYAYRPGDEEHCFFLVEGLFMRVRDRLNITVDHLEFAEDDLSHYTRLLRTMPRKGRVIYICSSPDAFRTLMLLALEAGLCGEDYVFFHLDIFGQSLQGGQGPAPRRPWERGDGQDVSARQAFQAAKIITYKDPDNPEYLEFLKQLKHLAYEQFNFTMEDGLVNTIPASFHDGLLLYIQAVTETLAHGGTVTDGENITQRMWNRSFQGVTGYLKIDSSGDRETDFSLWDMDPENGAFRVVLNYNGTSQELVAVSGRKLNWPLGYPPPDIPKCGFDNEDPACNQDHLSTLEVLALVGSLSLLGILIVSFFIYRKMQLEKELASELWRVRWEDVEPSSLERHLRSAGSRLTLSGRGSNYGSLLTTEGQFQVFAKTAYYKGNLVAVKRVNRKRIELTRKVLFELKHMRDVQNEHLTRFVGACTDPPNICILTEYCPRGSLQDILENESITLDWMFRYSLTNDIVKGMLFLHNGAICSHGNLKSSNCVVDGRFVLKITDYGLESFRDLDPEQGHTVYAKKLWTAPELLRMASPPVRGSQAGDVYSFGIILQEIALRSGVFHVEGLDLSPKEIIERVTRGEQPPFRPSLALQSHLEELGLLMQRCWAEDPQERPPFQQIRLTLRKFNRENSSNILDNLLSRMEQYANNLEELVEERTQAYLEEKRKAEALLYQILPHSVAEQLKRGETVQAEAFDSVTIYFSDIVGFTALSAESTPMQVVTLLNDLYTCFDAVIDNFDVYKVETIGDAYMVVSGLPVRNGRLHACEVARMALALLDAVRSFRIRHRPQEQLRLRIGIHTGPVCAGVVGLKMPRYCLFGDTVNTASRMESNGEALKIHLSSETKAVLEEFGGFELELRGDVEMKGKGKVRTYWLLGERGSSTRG
Experiment: Natriuretic polypeptide receptor (hNpr1) antagonism - Pilot screen (AID 1347049);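 also: agonist-evoked cGMP luminescence read 20 min after hNppA addition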
Conditions: hNpr1 cells, antagonist mode cGMP read-out; series mostly up to 57.5 µM
Summary of the method: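 cGMP-sensor HEK293/hNpr1 cells, 1500/well, plated overnight at 37C. 2% GloSensor reagent, 2 h RT. Compound (23 nL pin transfer) 30 min RT, baseline luminescence pre-read. 0.1 nM hNppA, 20 min RT, post-read.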

| Structure (SMILES) | Potency |
| --- | --- |
| CCCCCCCCc1ccc(-c2ccc(C(=O)O)cc2)cc1 | inactive |
| CCc1c(C(=O)NCCc2ccc(N3CCCCC3)cc2)[nH]c2ccc(Cl)cc12 | inactive |
| Cc1cc(NC(=O)Nc2ccc3c(ccn3C)c2)sn1 | inactive |
| COc1ccc2c(c1)CCC1C2CC[C@@]2(C)C1CC[C@@H]2NCCCCCCN1C(=O)CCC1=O (stereo partly drawn) | inactive |
| C[N+](C)(C)CCOP(=O)(O)OP(=O)([O-])OC[C@H]1O[C@@H](n2ccc(N)nc2=O)[C@H](O)[C@@H]1O | inactive |
| CCNC(=O)[C@H]1O[C@@H](n2cnc3c(N)nc(NCCc4ccc(CCC(=O)O)cc4)nc32)[C@H](O)[C@@H]1O | inactive |
| CCN(CC)c1ncnc2c1ncn2[C@@H]1O[C@H](COP(=O)(O)OP(=O)(O)C(Br)(Br)P(=O)(O)O)[C@@H](O)[C@H]1O | inactive |
| CC(C)CC(NP(=O)(O)O[C@@H]1O[C@@H](C)[C@H](O)[C@@H](O)[C@H]1O)C(=O)NC(Cc1c[nH]c2ccccc12)C(=O)O (stereo partly drawn) | inactive |
| NO | inactive |
